# Measurements from PubChem BioAssay AID1159524 (National Center for Advancing Translational Sciences (NCATS), 2015).
# Screen size: about 410,000 compounds; about 5,100 (1.2%) were called active. Roughly 8% stayed inconclusive and do not appear here. The call rests on the fitted dose curve; tested in HEK293T cells. The sample as a whole holds a higher share of actives than the screen did.
# Assay: High Throughput Screening for Foot and Mouth Disease Virus Antivirals; further: read-out not given here; nearly all actives have a fitted effect of over 45% in size
# Settings: FMDV antiviral cell-based qHTS; series mostly up to 57.9 µM; activity change, negative = inhibition: at the top concentration
# On the % scale 0 is the no-effect control and ±100 the full control effect; potency means the concentration at half of the fitted maximal effect.
Structure (SMILES),Potency,"activity change, negative = inhibition"
NS(=O)(=O)c1ccc(CCNC(=O)CN2C(=O)c3ccccc3S2(=O)=O)cc1,–,-6.48% (inactive)
O=S(=O)(c1ccccc1)N1CCC2(CC1)CN(Cc1nccs1)C2,–,-5.22% (inactive)
COc1ccc(C2=Nc3cc(C)ccc3OC2)cc1,14.1 µM (active),–
CN(c1ccccc1)S(=O)(=O)c1cc(C(=O)OCC(=O)N2CCN(C(=O)c3ccco3)CC2)ccc1Cl,25.1 µM (active),–
COc1cc(/C=C/c2ccc(/C=C/c3cc(OC)c(OC)c(OC)c3)cc2)cc(OC)c1OC,22.4 µM (active),–
Cc1c(S(=O)(=O)O)oc2c1C(=O)C(=O)c1c-2ccc2c1CCCC2(C)C,–,-6.27% (inactive)
Cc1ccc(-n2c(=O)c3cccnc3n2CC(=O)NCc2ccc(F)cc2)cc1C,–,2.88% (inactive)
C=CCNC(=S)N/N=C/c1ccc(C)s1,–,1.06% (inactive)
O=c1c(-c2ccc(F)cc2)nc2cncnc2n1-c1ccccc1,–,-1.48% (inactive)
Nc1nc(/C(=C/CC(=O)O)C(=O)N[C@@H]2C(=O)N3C(C(=O)O)=CCS[C@H]23)cs1,–,-8.05% (inactive)
COCCn1c(SCC(=O)c2cc(C)ccc2C)nc2cc(C(=O)NC3CCCC3)ccc2c1=O,–,-5.56% (inactive)
CN1C2CC3CC1C(O3)C2O (centres undefined),–,1.94% (inactive)
O=C(C1CCC(Cn2c(=O)c3sccc3n(Cc3ccccc3F)c2=O)CC1)N1CCCCC1 (centres undefined),–,0% (inactive)
COc1ccc(-c2csc3ncnc(Oc4ccc5c(C)cc(=O)oc5c4)c23)cc1,–,-19.5% (inactive)
CN1C(=O)c2ccc(NC(=O)c3c(F)c(F)c(F)c(F)c3F)cc2C1=O,–,-29.8% (inactive)
CSc1ccc(CCNC(=O)c2ccc3c(c2)nc2n3CCOC2)cc1,–,-16.6% (inactive)
Cc1ccc(Nc2c3c(nc4ccccc24)CCC3)cc1,17.8 µM (active),–
CCc1ccc(CNC(=O)c2ccc(CS(=O)c3ccc(Br)cc3)o2)cc1 (centres undefined),–,2.27% (inactive)
CCOc1ccccc1N(C)C(=O)c1cc2c(s1)-c1ccccc1OC2,–,-12.7% (inactive)
CO[C@H]1C=CO[C@@]2(C)Oc3c(C)c(O)c4c(O)c(c(/C=N/N5CCN(C)CC5)c(O)c4c3C2=O)NC(=O)/C(C)=C\C=C[C@H](C)[C@H](O)[C@@H](C)[C@@H](O)[C@@H](C)[C@H](OC(C)=O)[C@@H]1C,–,-20.7% (inactive)
O=C1C(c2ccccn2)=[N+]([O-])c2ccccc21,–,16.7% (inactive)
O=C(C(=O)N1CCOc2ccc(CN3CCN(Cc4ccccn4)CC3)cc2C1)c1ccccc1,–,7.01% (inactive)
Cc1ccc(Nc2nc(CSc3nnc(-c4ccncc4)n3-c3ccccc3C)cs2)cc1,31.6 µM (active),–
O=C(c1cccc(Cn2cccn2)c1)N1CCOc2c(cc(-c3csc4ccccc34)cc2OC2CCOC2)C1 (centres undefined),–,-19% (inactive)
CCc1ccc(NC(=O)c2cnc3c(-c4ccccc4)c(C)nn3c2C)cc1,–,-13% (inactive)

Structure (SMILES),Potency,"activity change, negative = inhibition"
O=C(c1ccco1)N1CCC2(CC1)CCN(c1ncccn1)CC2,–,-28.1% (inactive)
Cc1sc2nc(-c3ccccc3F)oc(=O)c2c1C,–,9.65% (inactive)
COc1ccc(CCNc2cc(N3CCN(C(=O)c4ccccc4OC)CC3)ccc2[N+](=O)[O-])cc1OC,8.91 µM (active),–
N[C@@H](C(=O)O)c1ccc(P(=O)(O)O)cc1,–,-0.445% (inactive)
c1ccc(Nc2nc(N3CCOCC3)c3ccccc3n2)cc1,11.2 µM (active),–
Cc1ccccc1-c1nc(N(C)Cc2ccco2)c2ccccc2n1,–,-21.3% (inactive)
CCCOc1ccc(NC(=O)CC2C(=O)N(c3ccccc3)C(=O)N2Cc2ccco2)cc1 (centres undefined),–,-9.1% (inactive)
O=S(=O)(c1ccc(Br)cc1)c1nnn2c1nc(NC1CCCCCC1)c1sccc12,–,-22.8% (inactive)
O=C(c1ccc2c(c1)N(Cc1ccccc1)C(=O)c1ccccc1S2(=O)=O)N1CCCC1,–,3.75% (inactive)
O=C(Nc1ccc2c(c1)nc1n2CCCCC1)c1cc(S(=O)(=O)N2CCOCC2)ccc1Cl,25.1 µM (active),–
N#Cc1cccc(NC(=O)COC(=O)c2ccccc2C(=O)c2ccc(Cl)c([N+](=O)[O-])c2)c1,28.2 µM (active),–
CCCC(=O)Nc1ccc(C(=O)NCCCn2ccnc2)cc1,–,20.8% (inactive)
COc1ccc(-c2nc3cnc(OC)nc3n(Cc3ccc(F)cc3)c2=O)cc1,–,3.53% (inactive)
CCOC(=O)Cc1ccc(NC(=O)Nc2c[nH]c(=O)[nH]c2=O)cc1,–,-3.16% (inactive)
O=C(c1csnn1)N1CCC[C@@]2(CCN(Cc3nccs3)C2)C1,–,-13% (inactive)
CCS(=O)(=O)Nc1cc(C(=O)N2C[C@@H](C)O[C@@H](C)C2)c2c(c1)nc(-c1ccccc1)n2C,–,-0.997% (inactive)
COc1ccc(Nc2ncc(C(=O)Nc3cc(C)ccc3OC)c3ccccc23)cc1,–,-23.6% (inactive)
Cc1cc(C(=O)NCC2Cc3cccc(-c4cncnc4)c3O2)c(C)o1 (centres undefined),–,-7.51% (inactive)
COc1ccc(Cl)cc1-n1c(CCC(=O)O)ccc1-c1ccc(C)cc1,–,-13.1% (inactive)
CCc1nc2cc(C(=O)NCC3CCS(=O)(=O)C3)cc(NC(=O)c3ccccc3OC)c2n1C (centres undefined),–,-9.72% (inactive)
Cc1ccc(-n2nc(C)c3c(C)cc(=O)n(CC(=O)Nc4ccc(C(C)C)cc4)c32)cc1,–,-2.61% (inactive)
C[C@@]12CCC3C(CC[C@@H]4CC(O)CC[C@@]34C)C1CCC2O (some centres undefined),–,-0.759% (inactive)
O=C(OC12CC3CC(CC(C3)C1)C2)c1ccc(NCc2cc(O)ccc2O)cc1,12.6 µM (active),–
Cc1ccc(CC(=O)Nc2cccc(C#N)c2)cc1,–,-5.57% (inactive)
COc1ccccc1CNc1ncnc2ccc(-c3c(C)noc3C)cc12,–,7.35% (inactive)

Structure (SMILES),Potency,"activity change, negative = inhibition"
CN1CCC2(CC1)CCN(S(=O)(=O)c1ccccc1)CC2,–,-4.56% (inactive)
Cc1ccc2cc(CCNC(=O)c3c(-c4ccccc4Cl)noc3C)c(=O)[nH]c2c1,–,-12.7% (inactive)
Cn1cnc([N+](=O)[O-])c1Nc1ccccc1O,–,-7.23% (inactive)
CC(=O)OCC(=O)[C@@]1(O)CCC2C3CCC4=CC(=O)CC[C@]4(C)C3C(=O)C[C@]21C (some centres undefined),–,4.63% (inactive)
Cc1ccccc1-c1nc(CS(=O)(=O)CC(=O)N2CCc3ccccc3C2)c(C)o1,inactive,–
CCN1C(=O)C(=Cc2c(C)n(CC(=O)NCC3CCCO3)c3ccccc23)C(=O)N(CC)C1=S (centres undefined),25.1 µM (active),–
O=C(c1cccc(Cl)c1)N1CCN(CCc2ccncc2)CC1,–,-13.6% (inactive)
CC(C)S(=O)(=O)c1oc(-c2ccc(F)cc2)nc1S(=O)(=O)c1ccc(F)cc1,31.6 µM (active),–
O=C(NCCc1ccccc1)c1ccc2c(c1)N(Cc1ccccc1)C(=O)c1ccccc1S2(=O)=O,–,-0.764% (inactive)
NS(=O)(=O)c1ccc(NC(=O)COc2ccc(S(=O)(=O)NC3CCCCC3)cc2)cc1,–,31.4% (inactive)
CCC1CN(CCNC(=O)c2cccc(C)n2)Cc2cc(OC)ccc2O1 (centres undefined),–,-4.29% (inactive)
CCCC1OC23CCCCC2C(C#N)(C#N)C1(C#N)C(=N)O3 (centres undefined),20 µM (active),–
CC(C)C1=CC2=CC[C@H]3[C@](C)(C(=O)O)CCC[C@]3(C)C2CC1 (some centres undefined),inactive,–
CCOC(=O)[C@]12Cc3cc(OC)ccc3[C@H]1N(C(C)C)C(=O)c1ccccc12,31.6 µM (active),–
CCOC(=O)c1cc(C)nc(S(C)(=O)=O)c1C#N,35.5 µM (active),–
COc1ccc(-c2nn3c(=O)cc(CN4CCN(C(=O)c5ccc(OC)c(OC)c5)CC4)nc3s2)cc1,–,-9.2% (inactive)
CC(=O)Nc1ccc(S(=O)(=O)N2CCN(c3ccccc3)CC2)cc1,–,-23.6% (inactive)
N[C@H](Cc1o[nH]c(=O)c1Cl)C(=O)O,–,-15.3% (inactive)
CCn1c2ccccc2c2cc(NC(=O)COc3ccc(C)cc3C)ccc21,–,-14.4% (inactive)
O=C(CN1Cc2ccccc2OC(c2ccccc2)C1)N1CCCCC1c1cccnc1 (centres undefined),–,1.09% (inactive)
c1ccc2c(c1)[I+]c1ccccc1-2,–,-35.5% [at 97.4 µM] (inactive)
COc1ccccc1NC(=O)c1oc2ccccc2c1NC(=O)COc1ccccc1OC,–,2.02% (inactive)
O=C(COC(=O)CNC(=O)C1CCCCC1)NCc1ccccc1,–,2.61% (inactive)
COc1ccc(-c2nn(C)c(=O)c3ccccc23)cc1NC(=O)COc1ccccc1,17.8 µM (active),–
CN1CCN(c2ncc3nc(-c4ccc(Cl)cc4)c(=O)n(-c4ccccc4)c3n2)CC1,–,0.45% (inactive)

Structure (SMILES),Potency,"activity change, negative = inhibition"
O=C(NC(=S)NC1CCSC1=O)c1ccccc1F (centres undefined),–,48.4% (inactive)
COc1ccc(-c2nc3ccccc3s2)cc1NC(=O)COc1ccccc1C,–,15.1% (inactive)
CCCc1nc2scc(-c3ccc(C)cc3)c2c(=O)n1N,inactive,–
CC[C@H](C)C(=O)N[C@H]1CCCN1C(=O)/C=C/c1ccccc1,–,-13.9% (inactive)
CCCCCn1c(SCCC(C)C)nc2c1c(=O)[nH]c(=O)n2C,39.8 µM (active),–
CC1CCN(C(=O)Cn2c(=O)n(-c3ccc(Cl)cc3)c(=O)c3c4c(sc32)CCC4)CC1,–,-13.5% (inactive)
COc1ccc2c(c1)c(=Cc1ccc(N(C)C)cc1)c1cc(-c3ccccc3)[n+](C)n12,14.1 µM (active),–
Cc1nc2cnc(Oc3cccc(Cl)c3)nc2n(C2CC2)c1=O,–,-18.7% (inactive)
O=C(c1ccncc1)N1CCC2(CCN(Cc3cc(C(F)(F)F)cc(C(F)(F)F)c3)CC2)CC1,–,-8.53% (inactive)
COc1cc(CC(=O)Nc2nc(-c3ccc(F)c(F)c3)cs2)cc(OC)c1OC,20 µM (active),–
Cc1cc(N2C(=O)c3ccc(C(=O)NCc4ccccc4)cc3C2=O)no1,–,-0.135% (inactive)
Cc1cc(=O)[nH]c(SCc2ccc(Cl)cc2)n1,–,2.53% (inactive)
CCOC(=O)c1c(NC(=O)CCl)sc(C(=O)N(CC)CC)c1C,20 µM (active),–
CC(=O)Nc1ccc(C(=O)NNC(=O)CCCCC(=O)NNC(=O)c2ccc(NC(C)=O)cc2)cc1,–,-0.805% (inactive)
O=C(CSc1nc(Nc2ccccc2)nc(N2CCOCC2)n1)Nc1cc(Cl)ccc1O,39.8 µM (active),–
CCOc1ccccc1N(CC)C(=O)Nc1cn(C)c(=O)c2ccccc12,–,-10.8% (inactive)
O=C(NCC(c1ccc(Cl)cc1)N1CCOCC1)c1ccccc1F (centres undefined),–,-11% (inactive)
CNC(=O)N1c2ccccc2C=Cc2ccccc21,–,-23% (inactive)
O=C(NC1(C(F)(F)F)N=C(c2ccccc2)N(C2CCCCC2)C1=O)c1ccccc1F (centres undefined),–,-26.5% (inactive)
CC(=O)N1CCC2(CCCN(c3ncccn3)C2)CC1,–,7.55% (inactive)
O=C(CSc1nnc(-c2ccco2)n1CC1CCCO1)c1ccccc1 (centres undefined),–,7.3% (inactive)
Clc1cc(NC2CCCCC2)ncn1,–,-9.43% (inactive)
OC(COc1ccc(CN2CCSCC2)cc1)CN1CCCCC1 (centres undefined),–,2.88% (inactive)
CC(C)c1cc(C(=O)N2CCOc3ccc(CN4CCC(Oc5cccnc5)CC4)cc3C2)n[nH]1,–,-8.01% (inactive)
